Experiments:
[1] = target: T1, 3-phosphoinositide-dependent protein kinase 1 (Homo sapiens) (UniProt O15530); settings: at 0.1 µM;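 also: values are mean inhibition of PDK1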
T1 sequence (whole entry): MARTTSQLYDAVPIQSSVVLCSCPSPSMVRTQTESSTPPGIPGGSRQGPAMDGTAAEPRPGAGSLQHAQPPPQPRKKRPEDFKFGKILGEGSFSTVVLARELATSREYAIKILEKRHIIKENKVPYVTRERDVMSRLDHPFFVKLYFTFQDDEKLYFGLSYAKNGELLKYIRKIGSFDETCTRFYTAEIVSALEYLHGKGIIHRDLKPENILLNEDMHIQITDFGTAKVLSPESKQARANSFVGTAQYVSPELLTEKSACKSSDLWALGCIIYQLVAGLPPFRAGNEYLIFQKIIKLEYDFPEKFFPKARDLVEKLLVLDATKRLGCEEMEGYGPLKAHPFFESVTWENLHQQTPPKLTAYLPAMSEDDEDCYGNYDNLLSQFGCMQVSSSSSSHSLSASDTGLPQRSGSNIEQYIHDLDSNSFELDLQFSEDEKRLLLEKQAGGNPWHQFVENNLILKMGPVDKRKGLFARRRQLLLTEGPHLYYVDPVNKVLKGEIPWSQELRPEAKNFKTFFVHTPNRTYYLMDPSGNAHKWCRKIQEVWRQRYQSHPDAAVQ

[2] = target: cAMP-dependent protein kinase catalytic subunit alpha (Homo sapiens) (UniProt P17612); settings: at 0.1 µM
[3] = target: cAMP-dependent protein kinase catalytic subunit alpha (Homo sapiens) (UniProt P17612); settings: at 1 µM
[4] = target: Protein kinase C alpha type (Homo sapiens) (UniProt P17252); settings: at 0.1 µM
[5] = target: Protein kinase C alpha type (Homo sapiens) (UniProt P17252); settings: at 1 µM
[6] = target: Protein kinase C beta type (Homo sapiens) (UniProt P05771); settings: at 0.1 µM
Sequence of Protein kinase C beta type (Homo sapiens) (P05771 2-671 limits assumed): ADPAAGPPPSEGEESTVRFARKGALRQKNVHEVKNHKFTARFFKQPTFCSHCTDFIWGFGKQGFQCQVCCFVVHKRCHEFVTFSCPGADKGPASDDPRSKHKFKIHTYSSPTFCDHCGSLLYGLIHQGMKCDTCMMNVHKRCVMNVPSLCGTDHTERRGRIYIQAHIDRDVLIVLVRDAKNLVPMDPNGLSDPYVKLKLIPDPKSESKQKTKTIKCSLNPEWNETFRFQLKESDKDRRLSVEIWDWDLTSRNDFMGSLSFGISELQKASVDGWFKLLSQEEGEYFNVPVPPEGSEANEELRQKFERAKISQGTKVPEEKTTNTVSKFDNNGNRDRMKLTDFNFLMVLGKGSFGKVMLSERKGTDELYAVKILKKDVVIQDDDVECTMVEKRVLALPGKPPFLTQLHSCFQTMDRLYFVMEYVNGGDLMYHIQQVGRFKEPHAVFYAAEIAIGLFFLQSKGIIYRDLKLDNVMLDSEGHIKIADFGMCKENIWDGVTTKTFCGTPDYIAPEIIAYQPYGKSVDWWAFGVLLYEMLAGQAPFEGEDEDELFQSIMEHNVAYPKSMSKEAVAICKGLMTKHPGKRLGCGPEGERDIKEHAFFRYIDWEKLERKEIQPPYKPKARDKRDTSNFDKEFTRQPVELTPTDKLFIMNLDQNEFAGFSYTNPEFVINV

[7] = target: Protein kinase C beta type (Homo sapiens) (UniProt P05771); settings: at 1 µM
[8] = target: Protein kinase C eta type (Homo sapiens) (UniProt P24723); settings: at 0.1 µM
Sequence of Protein kinase C eta type (Homo sapiens) (P24723 whole entry): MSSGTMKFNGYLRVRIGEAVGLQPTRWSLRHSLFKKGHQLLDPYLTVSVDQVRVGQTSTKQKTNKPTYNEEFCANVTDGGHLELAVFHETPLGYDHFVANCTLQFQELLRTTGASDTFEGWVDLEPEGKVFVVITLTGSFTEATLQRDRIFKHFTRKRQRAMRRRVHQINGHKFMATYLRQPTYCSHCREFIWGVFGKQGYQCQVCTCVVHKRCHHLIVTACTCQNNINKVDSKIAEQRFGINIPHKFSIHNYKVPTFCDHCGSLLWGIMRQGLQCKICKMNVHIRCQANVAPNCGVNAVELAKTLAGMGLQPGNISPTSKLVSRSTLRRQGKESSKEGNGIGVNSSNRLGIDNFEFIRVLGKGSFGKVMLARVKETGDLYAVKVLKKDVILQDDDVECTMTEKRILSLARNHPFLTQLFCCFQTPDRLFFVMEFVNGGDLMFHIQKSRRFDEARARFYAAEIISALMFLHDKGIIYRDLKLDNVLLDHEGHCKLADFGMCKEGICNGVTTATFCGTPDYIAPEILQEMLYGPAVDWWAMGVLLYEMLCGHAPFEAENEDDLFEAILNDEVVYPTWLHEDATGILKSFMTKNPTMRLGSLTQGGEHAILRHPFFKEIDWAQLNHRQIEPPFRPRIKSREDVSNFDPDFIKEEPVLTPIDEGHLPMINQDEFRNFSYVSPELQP

[9] = target: Protein kinase C eta type (Homo sapiens) (UniProt P24723); settings: at 1 µM
[10] = target: Protein kinase C gamma type (Homo sapiens) (UniProt P05129); settings: at 0.1 µM
[11] = target: Protein kinase C gamma type (Homo sapiens) (UniProt P05129); settings: at 1 µM
[12] = target: T2, Protein kinase C iota type (Homo sapiens) (UniProt P41743); settings: at 0.1 µM
T2 sequence (whole entry): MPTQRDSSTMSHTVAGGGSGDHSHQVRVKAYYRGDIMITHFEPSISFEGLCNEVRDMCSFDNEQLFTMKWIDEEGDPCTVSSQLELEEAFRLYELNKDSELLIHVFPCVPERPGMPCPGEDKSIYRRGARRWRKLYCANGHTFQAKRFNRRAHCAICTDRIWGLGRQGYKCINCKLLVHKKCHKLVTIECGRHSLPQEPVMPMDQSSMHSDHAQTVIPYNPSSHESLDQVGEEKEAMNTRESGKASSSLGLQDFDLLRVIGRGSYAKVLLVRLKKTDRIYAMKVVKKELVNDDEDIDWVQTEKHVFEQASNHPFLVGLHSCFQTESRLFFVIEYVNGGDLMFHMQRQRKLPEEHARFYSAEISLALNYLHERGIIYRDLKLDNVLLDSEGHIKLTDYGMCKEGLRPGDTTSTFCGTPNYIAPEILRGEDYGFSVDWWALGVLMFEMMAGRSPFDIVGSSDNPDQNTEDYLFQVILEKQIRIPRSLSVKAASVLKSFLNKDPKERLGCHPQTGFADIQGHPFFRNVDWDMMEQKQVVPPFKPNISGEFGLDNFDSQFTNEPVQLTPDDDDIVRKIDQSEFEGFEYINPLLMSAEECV

[13] = target: T2, Protein kinase C iota type (Homo sapiens); settings: at 1 µM
[14] = target: Protein kinase C theta type (Homo sapiens) (UniProt Q04759); settings: at 0.1 µM
Sequence of Protein kinase C theta type (Homo sapiens) (Q04759 whole entry, looked up): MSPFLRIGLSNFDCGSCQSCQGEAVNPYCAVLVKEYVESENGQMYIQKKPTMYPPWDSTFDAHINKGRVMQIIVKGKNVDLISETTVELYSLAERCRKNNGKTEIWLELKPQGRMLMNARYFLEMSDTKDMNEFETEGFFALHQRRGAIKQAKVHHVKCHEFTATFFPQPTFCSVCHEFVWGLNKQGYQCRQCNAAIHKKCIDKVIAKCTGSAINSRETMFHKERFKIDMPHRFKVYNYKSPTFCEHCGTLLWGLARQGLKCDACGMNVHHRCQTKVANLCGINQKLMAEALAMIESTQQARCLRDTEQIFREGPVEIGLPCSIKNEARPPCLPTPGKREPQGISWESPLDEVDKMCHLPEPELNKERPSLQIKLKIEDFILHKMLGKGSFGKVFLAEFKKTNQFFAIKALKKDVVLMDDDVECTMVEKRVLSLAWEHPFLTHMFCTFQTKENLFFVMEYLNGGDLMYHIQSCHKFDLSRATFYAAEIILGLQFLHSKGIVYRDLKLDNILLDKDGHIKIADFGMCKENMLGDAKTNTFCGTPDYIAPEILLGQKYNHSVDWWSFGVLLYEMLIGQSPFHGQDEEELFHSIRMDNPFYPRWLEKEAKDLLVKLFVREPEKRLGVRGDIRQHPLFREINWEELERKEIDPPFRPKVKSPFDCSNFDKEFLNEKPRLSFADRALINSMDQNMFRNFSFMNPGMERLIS

[15] = target: Protein kinase C theta type (Homo sapiens) (UniProt Q04759); settings: at 1 µM
[16] = target: Protein kinase C beta type (Homo sapiens) (UniProt P05771); settings: at 0.1 µM; remark: listed apart in the source
[17] = target: Protein kinase C beta type (Homo sapiens) (UniProt P05771); settings: at 1 µM; remark: listed apart in the source
[18] = target: T3, Serine/threonine-protein kinase D1 (Homo sapiens) (UniProt Q15139); settings: at 0.1 µM
T3 sequence (whole entry): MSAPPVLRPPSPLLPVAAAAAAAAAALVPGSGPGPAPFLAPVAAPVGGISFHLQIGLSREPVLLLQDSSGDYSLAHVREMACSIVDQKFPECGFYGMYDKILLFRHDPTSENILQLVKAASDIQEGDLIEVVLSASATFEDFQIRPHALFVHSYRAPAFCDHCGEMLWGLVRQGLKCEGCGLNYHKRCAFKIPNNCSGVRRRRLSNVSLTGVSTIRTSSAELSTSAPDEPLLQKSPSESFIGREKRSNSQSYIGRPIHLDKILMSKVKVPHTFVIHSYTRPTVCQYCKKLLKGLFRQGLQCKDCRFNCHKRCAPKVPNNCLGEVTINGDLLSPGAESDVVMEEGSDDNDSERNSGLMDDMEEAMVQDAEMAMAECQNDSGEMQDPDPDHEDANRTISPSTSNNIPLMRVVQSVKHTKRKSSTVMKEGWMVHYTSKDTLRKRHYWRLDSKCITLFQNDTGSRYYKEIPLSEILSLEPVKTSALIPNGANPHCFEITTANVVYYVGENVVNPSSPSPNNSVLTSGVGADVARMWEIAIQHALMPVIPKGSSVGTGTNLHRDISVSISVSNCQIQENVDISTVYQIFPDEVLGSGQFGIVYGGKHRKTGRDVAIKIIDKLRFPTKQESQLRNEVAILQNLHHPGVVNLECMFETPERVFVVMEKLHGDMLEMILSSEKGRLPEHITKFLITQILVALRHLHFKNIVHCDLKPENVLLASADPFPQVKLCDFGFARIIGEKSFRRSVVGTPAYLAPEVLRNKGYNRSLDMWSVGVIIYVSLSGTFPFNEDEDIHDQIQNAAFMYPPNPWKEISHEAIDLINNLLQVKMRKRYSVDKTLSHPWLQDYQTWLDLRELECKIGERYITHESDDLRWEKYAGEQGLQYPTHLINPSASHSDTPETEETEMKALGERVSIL

[19] = target: T3, Serine/threonine-protein kinase D1 (Homo sapiens); settings: at 1 µM
[20] = target: T4, Serine/threonine-protein kinase D2 (Homo sapiens) (UniProt Q9BZL6); settings: at 0.1 µM;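 also: reported percent inhibition values are means, part of the GSK PKIS kinase panel screen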
T4 sequence (whole entry): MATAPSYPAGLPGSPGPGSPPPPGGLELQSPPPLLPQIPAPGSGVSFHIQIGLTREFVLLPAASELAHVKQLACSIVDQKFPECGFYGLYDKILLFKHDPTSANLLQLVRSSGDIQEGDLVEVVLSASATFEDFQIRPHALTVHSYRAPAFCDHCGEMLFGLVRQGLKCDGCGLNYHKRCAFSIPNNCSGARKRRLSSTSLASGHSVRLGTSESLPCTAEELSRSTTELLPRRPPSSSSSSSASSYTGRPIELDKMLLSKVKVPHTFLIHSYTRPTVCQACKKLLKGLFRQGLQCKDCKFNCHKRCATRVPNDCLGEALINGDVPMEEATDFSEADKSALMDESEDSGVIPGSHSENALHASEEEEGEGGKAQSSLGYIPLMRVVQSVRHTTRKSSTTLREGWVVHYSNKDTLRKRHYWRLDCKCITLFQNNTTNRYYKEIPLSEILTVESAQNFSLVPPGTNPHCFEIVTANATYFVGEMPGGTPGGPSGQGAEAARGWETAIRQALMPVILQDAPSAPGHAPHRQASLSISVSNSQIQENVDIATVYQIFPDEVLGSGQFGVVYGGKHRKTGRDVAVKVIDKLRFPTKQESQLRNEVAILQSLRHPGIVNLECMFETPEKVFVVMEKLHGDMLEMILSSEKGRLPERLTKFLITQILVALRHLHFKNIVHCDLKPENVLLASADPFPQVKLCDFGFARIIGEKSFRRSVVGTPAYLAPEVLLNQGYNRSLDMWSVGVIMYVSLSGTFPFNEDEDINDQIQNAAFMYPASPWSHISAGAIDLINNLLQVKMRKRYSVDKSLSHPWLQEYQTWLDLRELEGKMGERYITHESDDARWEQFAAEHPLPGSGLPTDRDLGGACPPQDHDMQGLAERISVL

SMILES	inhibition [1] [%]	inhibition [2] [%]	inhibition [3] [%]	inhibition [4] [%]	inhibition [5] [%]	inhibition [6] [%]	inhibition [7] [%]	inhibition [8] [%]	inhibition [9] [%]	inhibition [10] [%]	inhibition [11] [%]	inhibition [12] [%]	inhibition [13] [%]	inhibition [14] [%]	inhibition [15] [%]	inhibition [16] [%]	inhibition [17] [%]	inhibition [18] [%]	inhibition [19] [%]	inhibition [20] [%]
Nc1nc(-c2ccc(F)cc2)c(-c2ccc3ncccc3n2)s1	3.99	1.65	3.75	1.13	2.9	0.21	3.92	1.76	6.71	2.26	4.5	2.17	1.59	1.69	3.74	1.11	3.48	8	45	8.22
CC(C)COC(=O)c1ccc2c(c1)/C(=C/Nc1ccc(S(N)(=O)=O)cc1)C(=O)N2	19.6	6.49	11.8	1.15	7.21	3.19	5.57	-1.68	1.97	-1.87	9.06	-0.44	1.73	2.36	7.78	3.37	6.47	4.18	56	4.41
Fc1ccc(-c2nn3ncccc3c2-c2ccnc(Nc3ccc4c(c3)OCCO4)n2)cc1	1.87	2.22	7.13	1.5	15.3	1.43	13.3	2.26	6.09	-1.6	7.86	0.67	3.27	1.22	3.8	3.86	20.1	4.89	36.5	8.87
COc1cc(N2CCN(C(C)C)CC2)ccc1Nc1nc(Nc2ccc(F)cc2C(N)=O)c2cc[nH]c2n1	-1.21	7.85	7.44	0.54	6.72	1.83	4.58	1.05	3.09	3.65	15.7	-0.5	0.42	2.56	4.69	1.59	5.72	61.7	84.3	59.9
COC(=O)Nc1nc2ccc(Oc3ccc(NC(=O)Nc4cccc(Cl)c4)cc3)cc2[nH]1	-0.86	2.12	0.79	0.15	-0.86	-1.37	-5.17	0.84	-0.24	0.84	-1.47	0.42	0.23	0.36	0.17	0.5	0.57	2.7	3.03	1.6
COc1cc2c(cc1Nc1nc(Nc3ccsc3C(N)=O)c3cc[nH]c3n1)N(C(=O)CN(C)C)CCC2(C)C	2.56	2.98	8.67	4.21	34.3	2.16	3.73	6.04	9.1	8.05	44	2.68	5.01	4.59	16.2	3.45	15	11.2	58.5	17.5
CNC(=O)c1cncc(/C=C/c2ccccc2Cl)c1	-0.25	1.4	3.17	0.42	-0.07	2.7	5.12	1.33	2.39	3.03	3.18	1.77	0.56	1.22	3.14	2.46	1.4	1.19	-1.46	-1
NS(=O)(=O)c1ccc(Nc2ncc(-c3ccccc3)o2)cc1	4.51	1.3	3.27	0	1.96	-0.16	1.54	3.2	1.9	1.28	2.49	2.01	1.3	1.68	3.14	0.96	2.07	3.47	6.2	2.92
CCn1c(-c2nonc2N)nc2c(C#CC(C)(C)O)ncc(OC3CCNCC3)c21	2.52	62.4	89.9	3.68	30.4	41.8	73.2	89.7	99.9	35.1	89.5	-0.03	6.53	38	81.5	19.7	61.7	4.17	13.4	3.98
COc1ccc(-c2cc3c(N)ncnc3o2)cc1	-0.95	-0.06	0.18	-0.88	3	-0.74	-2.12	-4.39	-1.49	0.2	8.58	-0.83	-1.03	-1.21	-1.64	0.45	1.65	-1	-1.28	-0.34
CCN(CC)S(=O)(=O)c1ccc(OC)c(Nc2ncc(-c3ccccc3)o2)c1	1.9	0.79	1.82	0.46	1.64	1.38	1.74	3.12	0.58	0.29	3.98	0.63	-0.91	1.36	1.38	0.23	1.41	1.66	0.39	0.75
Cc1ccc(O)cc1Nc1ccnc2cc(-c3ccccn3)ccc12	3.22	1.65	0.73	0.94	1.06	-0.22	0.21	4.81	3.71	5.48	4.48	2.29	4.56	2.6	1.93	1.13	1.55	5.06	28.9	6.27
CS(=O)(=O)CCNCc1ccc(-c2ccc3ncnc(Nc4ccc(OCc5ccccc5)c(C(F)(F)F)c4)c3c2)o1	-0.19	1.37	1.5	0.59	0.28	0.21	1.23	4.55	5.11	2.66	0.29	1.93	2.76	1.99	1.95	1.11	1.5	3.89	5.55	3.28

From ChEMBL document CHEMBL1961873, “Compounds: GSK PKIS; Assays: Nanosyn kinase panel” (2012)
